Screens deposited in PubChem BioAssay by National Center for Advancing Translational Sciences (NCATS).
Rows were chosen to be rich in hits. Some 9% of all compounds tested hit in one or more screens of this group.
HP1b chromo inh: HP1-beta chromodomain-methylated histone interaction inhibition | AlphaScreen HP1-beta / biotin-H3K9me3 peptide binding | AID 540317 | Potency, µM (doses to about 114 µM), for the others: at the top dose activity change, negative = inhibition, actives largely listed as inhibitors | P83916 | 390,000 compounds, 0.56% hits; note: nearly all actives have a fitted effect of over 70% in size
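Compound inhibition of the preformed complex between 50 nM HP1-beta and 50 nM biotinylated H3K9me3 peptide was read by AlphaScreen. Buffer was PBS pH 7.4 with 0.01% Tween-20. Incubations ran 30 min at room temperature, with 10 ug/mL donor/acceptor beads.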
PLK1 PBD inh: blocks phosphopeptide binding to human PLK1 polo-box domain; P53350; Plk1 PBD binding of FITC phosphopeptide, fluorescence polarization; Potency, µM, for the others: max response, negative = inhibition, usual class: inhibitors; 360,000 compounds, 2.8% hits; AID 720504; note: series mostly up to about 57 µM; % is set by controls: 0 for no effect and ±100 for the full control effect; nearly all actives have a fitted effect of over 65% in size
Target sequence (P53350 whole entry, looked up, the tested form may be a part): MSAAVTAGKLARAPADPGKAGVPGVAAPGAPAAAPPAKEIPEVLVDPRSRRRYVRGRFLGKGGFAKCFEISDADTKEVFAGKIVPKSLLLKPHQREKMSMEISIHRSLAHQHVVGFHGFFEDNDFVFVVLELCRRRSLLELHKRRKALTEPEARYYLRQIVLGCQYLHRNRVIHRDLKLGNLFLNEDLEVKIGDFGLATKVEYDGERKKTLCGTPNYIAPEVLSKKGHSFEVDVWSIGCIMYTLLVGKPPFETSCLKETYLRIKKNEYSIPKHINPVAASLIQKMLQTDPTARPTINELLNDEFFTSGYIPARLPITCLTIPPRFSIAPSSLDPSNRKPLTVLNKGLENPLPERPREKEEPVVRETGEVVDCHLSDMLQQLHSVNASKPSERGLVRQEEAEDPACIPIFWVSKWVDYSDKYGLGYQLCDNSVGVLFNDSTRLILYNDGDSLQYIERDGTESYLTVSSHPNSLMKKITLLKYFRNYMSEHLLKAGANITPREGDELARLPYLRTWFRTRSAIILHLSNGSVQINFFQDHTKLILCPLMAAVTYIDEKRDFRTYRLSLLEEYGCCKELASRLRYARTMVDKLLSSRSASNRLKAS
BAZ2B inh: inhibitors of human BAZ2B bromodomain | Potency, µM (highest dose often 114 µM), without a hit: at the top dose activity change, negative = inhibition, most hits filed as inhibitors | 360,000 compounds, 4.4% hits | AlphaScreen BAZ2B-H3K14Ac peptide displacement; note: % is set by controls: 0 for no effect and ±100 for the full control effect; nearly all actives have a fitted effect of over 60% in size
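Multi-concentration screen (max 110 uM) measuring displacement of acetylated histone H3 peptide from BAZ2B by AlphaScreen, using 50 nM protein, 50 nM peptide and 10 ug/mL streptavidin donor plus Ni-chelate acceptor beads.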
G9a block: inhibitors of human histone lysine methyltransferase G9a; G9a H3K9 monomethylation, AlphaScreen, 2 h; Potency, µM (top dose mostly 102 µM), for inactives: at the top dose activity, negative = inhibition, usual class: inhibitors; 350,000 compounds, 8.8% hits; note: % is set by controls: 0 for no effect and ±100 for the full control effect; nearly all actives have a fitted effect of over 75% in size
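AlphaScreen detection with an anti-monomethyl H3K9 antibody quantified product after a 2 h room-temperature reaction containing 500 nM biotinylated H3K9 peptide, 20 µM SAM and 20 nM enzyme, which had been preincubated 15 min with compound.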
JMJD2A Tudor inh: inhibitors of human JMJD2A Tudor domain; AlphaScreen JMJD2A-Tudor / H3K4me3 peptide binding; Potency, µM (titrated, usually from 114 µM), for the others: top-dose activity change, negative = inhibition, hits mostly inhibitors; 390,000 compounds, 4.4% hits; note: % is set by controls: 0 for no effect and ±100 for the full control effect; nearly all actives have a fitted effect of over 50% in size
12-LOX inh: blocks human arachidonate 12S-lipoxygenase. AID 1671190. 580,000 compounds, 1.1% hits. Potency, µM (titrated, usually from 108 µM), for the others: at the top dose activity change, negative = inhibition, actives largely listed as inhibitors. purified 12hLO, xylenol orange hydroperoxide absorbance. P18054; note: % is set by controls: 0 for no effect and ±100 for the full control effect
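Purified human 12hLO (150 nM final) in 25 mM Hepes, 0.01% Triton X-100, pH 7.0 was preincubated 15 min at room temperature with compound. Then 40 uM arachidonic acid was added, 30 min. Hydroperoxide was read by Fe-XO absorbance ratio 573/405 nm.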
* = called active by the depositor; ? = inconclusive; · = not tested or not shown; ! = a repeat was not active; [ ] = another dose, or the depositor's remark. Calls come from the whole dose curve; as a rule, active = well fitted curve in the direction sought with a large enough effect; inconclusive = small, poorly fitted or top-dose-only effect, or another doubt; inactive = no such curve, though single readings can be large; an effect the other way counts as inactive or inconclusive. Potency is the fitted concentration of half-maximal effect.

SMILES	HP1b chromo inh	PLK1 PBD inh	BAZ2B inh	G9a block	JMJD2A Tudor inh	12-LOX inh
Cc1ccc(CCCOC(=O)C[N+]2(C)CCOCC2)cc1	27%	-4%	-20%	10µM*	35µM*	?
COC(=O)C1=C(C)N(c2ccc(F)cc2)C(=O)C1	61%	-8%	12%	45µM*	-11%[57.1 µM]	-11%
CCc1ccccc1Nc1nc2ccccc2n2cnnc12	56%	·	3%	6%[59 µM]	0%	-10%
O=C(N=C1c2ccccc2CN1c1ccc(F)cc1)c1ccc(Cl)nc1	23%	-11%	4%	22µM*	-12%	-17%
CCCCCOC(=O)c1[nH]c2c(c1C)C(=O)C(C(=O)OC)C(C)C2 (stereo unspecified)	-11%	3µM*	1%	?	14µM*	148%
Nc1cc(=O)[nH]c(SCc2cccc3ccccc23)n1	31%	0%	-5%	24%	-19%	?
Cc1cccc(N=C2NC(=O)/C(=C/C=C/c3ccco3)S2)c1	?	?	35µM*	14µM*	18µM*	45µM*
CCOC(=O)c1ccc(N2Cc3ccccc3C2=NC(=O)c2ccncc2)cc1	46%	-6%	-1%	?	-2%	-14%
CC(=O)Nc1ccc(C)cc1	53%	-8%	-5%	0%[0.501 µM]	-12%	0%
COc1cc(OC)cc(C(=O)NC(=S)NNC(=O)[C@H]2C[C@@H]2c2ccccc2)c1	-23%	?	-19%	20µM*	?	?
CC1CCN(C(=O)c2cnc(N3CCOCC3)c3ccccc23)CC1	·	·	·	·	·	14%
CC1=NN(c2ccccc2)C(=O)/C1=C/c1cc(C)n(C2CC2)c1C	26%	-12%	?	7%[12.7 µM]	-35%[11.4 µM]	-6%
COc1ccc(Oc2coc3cc(OC(=O)c4ccc(Cl)cc4)ccc3c2=O)cc1	·	·	·	·	·	-2%
CCOC(=O)NC(=O)/C(C#N)=N\Nc1cccc(Cl)c1	-16%	0%	?	?	-29%	0.4µM*
O=C(CN(Cc1cccs1)C(=O)c1csnn1)NC1CCCC1	?	27µM*	13%	-9%[59 µM]	79µM*	-26%
Cc1ccccc1S(=O)(=O)/N=C(/c1ccccc1)N1CCOCC1	-9%	27µM*	-8%	·	32µM*	-4%
Cc1ccc(C)c(NC(=O)Cn2nnc(C(=O)NCCc3ccccc3)c2N)c1	13%	·	4%[57.1 µM]	?	-35%	0%
COc1ccc(C2=Nc3cccc4cccc(c34)N2)cc1	-4%	-25%	-37%	?	-27%	31%
COCc1nnc(NC(=O)c2ccc(S(=O)(=O)N(C)C3CCCCC3)cc2)o1	33%	-4%	?	?	79µM*	5%
COc1ccc2[nH]c(=O)c(CN(C(=O)c3cccnc3)c3cccc(C)c3)cc2c1	4%	24µM*	-5%	-27%	-19%[11.4 µM]	7%
Cc1ccc(N2C(=O)[C@@H]3[C@H](C2=O)C2c4ccccc4C=CN2[C@@H]3C(=O)c2ccco2)c(C)c1 (stereo partly specified)	-26%	27µM*	-33%	6%[2.33 µM]	?	14µM*
Cc1ccc(NC(=S)NC2CCCCC2)cc1S(=O)(=O)N(C)C	-15%	?	-11%	40µM*	-22%	?
Cc1ccc(-c2nnn(CC(=O)N(Cc3ccc(F)cc3)C(C(=O)NC3CCCC3)c3ccncc3)n2)o1 (stereo unspecified)	25%	-3%	2%	?	-15%	?
CN1CCN(C(=O)CCCN2C(=O)/C(=C/c3cccc(Br)c3)SC2=S)CC1	40µM*	?	45µM*	40µM*	35µM*	?
COc1ccc(-n2c(Cc3cccn3C)nnc2SCC(=O)NC2CCCC2)cc1	15%	-18%	-38%	?	?	174%
SMILES	HP1b chromo inh	PLK1 PBD inh	BAZ2B inh	G9a block	JMJD2A Tudor inh	12-LOX inh
COc1ccc(NC(=O)COc2ccc(-c3nn(C)c(=O)c4ccccc34)cc2)cc1	-6%	24µM*	-9%	3%	45µM*!	?
CCOC(=O)C1CCCN(C(=O)c2[nH]c3ccccc3c2Sc2ccc(Cl)cc2)C1 (stereo unspecified)	22%	·	?	8.9µM*	-33%	-25%
CCOC(=O)/C=C/C(=O)Nc1cc(S(=O)(=O)Nc2ccc(OC)cc2)ccc1N1CCOCC1	24%	-9%	8%	45µM*	-17%	?
COc1cc(C(=O)Nc2c(C(=O)O)[nH]c3ccc(C)cc23)cc(OC)c1OC	-4%	-13%	-21%	?	-20%	1%
C/C=C/c1ccc(OCCCNC2CCCC2)c(OC)c1	?	-2%	?	?	7.9µM*	-36%
O=C(CN1C2=NCCCN2c2ccccc21)c1ccc(Br)s1	9%	-2%	-34%	50µM*	-18%	0%
COc1ccc(N2CCN(C(=O)CCC(=O)N3Cc4ccccc4Oc4ncccc43)CC2)cc1	5%	-3%	40µM*	·	-27%	-13%
Cc1ccc2nc(SCC(=O)O)nc(C)c2c1	24%	-3%	14%	-41%[2.33 µM]	-13%	14%
COc1ccc(CN2C(=O)CN=C2Nc2cc(C)ccc2C)cc1	20%	-3%	?	?	-21%	?
C=CCOc1c(Br)cc(CNc2ccc(NC(=O)C(C)C)c(OC)c2)cc1OCC	-2%	-30%	22%	6.3µM*	?	4%
COc1ccc(C2NC(=O)NC(c3ccccc3)=C2c2nc3ccccc3s2)cc1 (stereo unspecified)	-13%	0%	?	-50%[59 µM]	?	17%
Oc1ccc(N=C/C=C/c2cccc(Br)c2)cc1-c1nc2ccccc2s1	-15%	?	?	7.9µM*	?	·
COc1cccc(CNC(=O)N2CCC(C3CCN(C(C)=O)CC3)C2)c1 (stereo unspecified)	·	·	·	·	·	-6%
O=C1c2ccccc2-c2onc3c(N4CCN(CCO)CC4)cc(N4CCN(C(=O)c5ccco5)CC4)c1c23	?	37%	16µM*	28µM*	25µM*	17%
CN(C)S(=O)(=O)c1cccc(C(=O)Nc2ccccc2)c1	36%	-18%	-10%	10%	-9%[11.4 µM]	-4%
Oc1oc(-c2ccccc2)nc1/C=N/c1ccccn1	12%	-5%	-24%	?	-10%	-7%
O=C(CN1C(=O)NC2(CCCC2)C1=O)N1CCN(Cc2ccccc2)CC1	-2%	3%	11%	21%[0.501 µM]	-9%	-5%
